Rows were chosen to be rich in hits. Some 7.3% of all compounds tested hit in one or more screens of this group.
VACV mCherry inh: qHTS for Stage-Specific Inhibitors of Vaccinia Orthopoxvirus: mCherry Reporter Primary qHTS | AID 720579, 2013 | actives 0.63% (n = 310,000) | Potency, µM (highest dose often 36.5 µM), without a hit: top-dose activity change, negative = inhibition, most hits filed as inhibitors | Vaccinia virus mCherry reporter infection, fluorescence; calls by dose curve; tested in A549 cells; note: potency is the fitted concentration of half-maximal effect; nearly all actives have a fitted effect of over 35% in size
VACV Venus inh: qHTS for Stage-Specific Inhibitors of Vaccinia Orthopoxvirus: Venus Reporter Primary qHTS. Vaccinia virus Venus reporter expression, fluorescence. Potency, µM (titrated, usually from 36.5 µM), for inactives: at the highest dose activity change, negative = inhibition, most hits filed as inhibitors. actives 0.46% (n = 330,000). AID 720580, 2013; calls by dose curve; tested in A549 cells; note: potency is the fitted concentration of half-maximal effect; nearly all actives have a fitted effect of over 30% in size
FMDV inh: High Throughput Screening for Foot and Mouth Disease Virus Antivirals | FMDV antiviral cell-based qHTS | Potency, µM (top dose mostly 57.9 µM), for inactives: top-dose activity change, negative = inhibition, actives largely listed as inhibitors | actives 1.2% (n = 410,000) | AID 1159524, 2015; calls by dose curve; tested in HEK293T cells; note: read-out not given here; potency is the fitted concentration of half-maximal effect; nearly all actives have a fitted effect of over 45% in size
HCV inh: qHTS Assay for Inhibitors of Hepatitis C Virus (HCV); actives 3.4% (n = 340,000); Huh7.5.1 HCVcc-Cre infection, luciferase reporter, 44 h; Potency, µM (top dose mostly 41.8 µM), inactives show at the highest dose activity change, negative = inhibition, most hits filed as inhibitors; active = well fitted inhibition curve with a large enough effect; inconclusive = small, poorly fitted or top-dose-only effect, or another doubt; inactive = no such curve, though single readings can be large or run the other way; note: potency is the fitted concentration of half-maximal effect
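Seed cells (1,000/well) for 4 h; treat with compound and infect with HCVcc-Cre, moi about 0.5. Incubate 44 h, then detect luciferase activity.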
HCMV inh: qHTS Assay for inhibitors of the human cytomegalovirus (HCMV); HFF cells, HCMV-luciferase reporter, 72 h; stronger effect = lower value; activity change, negative = inhibition, % at 57.5 µM; actives 4.5% (n = 410,000); in the data active = activity change below about -60%; inconclusive = no clear call, values can overlap the other calls; inactive = above about -39%
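Two-dose cell screen: HFF monolayers treated with compounds and infected with luciferase-expressing HCMV at 1 PFU/cell, 72 h at 37C, then lysed for luciferase measurement.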
Active calls of the source: *; i = inactive; ? = inconclusive; · = no result shown; [ ] = another dose, or the depositor's remark. % is set by controls: 0 for no effect and ±100 for the full control effect.

SMILES	VACV mCherry inh	VACV Venus inh	FMDV inh	HCV inh	HCMV inh
COc1ccc(NC(=O)CN2C(=O)/C(=C3\SC(=S)N(C4CCS(=O)(=O)C4)C3=O)c3ccccc32)cc1 (centres undefined)	-18.1%	0.4%	?	-8.6%	-3.6
COc1ccc(-c2cn3cccnc3n2)cc1NC(=O)C(C)Oc1ccccc1 (centres undefined)	?	-16.1%	-26.1%	22.4µM*	-24.0
COc1cccc(CN(CC(=O)NC2CCCC2)C(=O)CCC(=O)Nc2cc(C)on2)c1	-21.9%	-9.3%	-13.1%	19.2%	-80.8*
CCOc1cccc(/C=N/NC(=O)c2cc(C3CC3)[nH]n2)c1O	·	·	24.9%	11.2µM*	-90.0*
CCN(CC)S(=O)(=O)c1cc(C(=O)NC2CCCCC2)ccc1C	·	·	44.6%	?	68.8
Cc1ccc(-n2c(-c3ccccc3)nsc2=NC#N)cc1	3.55µM*	4.47µM*	·	·	·
CCCc1cc(=O)c2c(O)ccc(OC)c2o1	i	-3.9%	3.7%	?	23.8
COCCNC(=S)N1CCN(c2nc(-c3ccc(Cl)cc3)cs2)CC1	?	-14.7%	?	12.6µM*	?
CCN1[C@H](C(=O)OC)[C@@H](CO)[C@@H]2Cn3c(ccc(Br)c3=O)[C@@H]21	·	·	·	·	19.9
Cc1ccc(S(=O)(=O)N2CCCCC2C(=O)N(C)c2ccccc2)cc1 (centres undefined)	-12.7%	-4.0%	-20.0%	-6.2%	4.1
CCCn1nc(NC(=O)COC)c2cc3cccc(C)c3nc21	-16.2%	-22.9%	-21.1%	11.2µM*	-12.8
COc1ccc(C(=O)CSc2nnc(C3CCCCC3)n2N)c(OC)c1	·	-26.1%	-0.3%	10µM*	4.8
O=S(=O)(NCCc1c[nH]c2ccccc12)c1ccc(F)cc1	·	·	7.0%	0.6%	16.7
COc1ccc(-n2c(C)nnc2SCC(=O)Nc2ccccc2F)cc1	-6.2%	5.5%	9.4%	11.2%	3.8
CCOC(=O)Cn1nc(C)c(NC(=O)COc2ccc(C)c(C)c2)c1C	-5.9%	0.3%	-22.2%	0.3%	-61.5*
CCOC(=O)C1(Cc2ccccc2)CCN(Cc2cccc(OC)c2O)CC1	-19.8%	-11.9%	?	?	-5.2
Cc1ccc(-c2cc(C(F)F)nc(NCC3CCCO3)n2)cc1 (centres undefined)	-24.8%	?	5.9%	3.98µM*	34.6
COc1ccc(C(C)C)cc1S(=O)(=O)n1ccnc1C	-3.5%	-20.6%	69.5%	14.7%	-103.3*
O=C(NCCc1ccccn1)C1CC12CCN(C(=O)c1ccc(F)cc1Cl)CC2 (centres undefined)	-12.1%	1.6%	0.0%	·	·
Cc1ccc(-c2nnc(Nc3ccc(O)cc3)c3ccccc23)cc1S(=O)(=O)N1CCN(C)CC1	?	-29.1%	-12.1%	·	-65.6*
CCCCN(CC)c1nc(-c2ccccc2F)nc2ccccc12	-2.1%	-6.9%	-14.3%	·	-9.3
CCc1nc2ccc(C(=O)Nc3cccc(OCC(=O)N(C)C)c3)cn2c1N(C)C(=O)c1cccc(OC)c1	33.8%	6.0%	-15.3%	·	42.6
CCc1ccccc1NC(=O)N1CC(C)Sc2ccccc21 (centres undefined)	-4.1%	-9.1%	0.9%	·	0.0
O=c1oc2ccc(Cl)cc2cc1-c1nnc(Nc2cccc(C(F)(F)F)c2)s1	3.4%	-4.6%	-17.0%	-6.2%	-64.2*
CC1(c2nnnn2-c2ccc3c(c2)OCCO3)CCC(=O)N1Cc1cccnc1 (centres undefined)	-0.6%	7.7%	-4.7%	·	-4.0
SMILES	VACV mCherry inh	VACV Venus inh	FMDV inh	HCV inh	HCMV inh
COc1ccc(-n2nc(C(=O)NCCc3ccc(OC)c(OC)c3)c3c4ccccc4n(C)c3c2=O)cc1Cl	-4.0%	-2.5%	?	·	9.8
CCCc1nc2ccccc2n1CC(O)COc1ccc(C(=O)OC)cc1 (centres undefined)	-11.6%	-10.2%	28.2µM*	·	-26.6
O=C(Nc1ccc(C(=O)OC[C@@H]2CCCN3CCCC[C@H]23)cc1)c1cccc(Br)c1	-1.0%	?	-4.1%	11.2µM*	-4.5
COc1cc(NCCCC(C)N)c2ncccc2c1 (centres undefined)	·	?	-18.5%	?	-106.8*
CN(CC(=O)Nc1ccc(Cl)cc1)C(=O)c1ccc(N2CCCC2=O)cc1	·	·	14.9%	21.9%	-15.5
COc1ccc(C(=O)Oc2c(Sc3ccc(C)cc3)c(C)nn2C(C)(C)C)c(OC)c1	?	?	?	·	-4.6

Compound activity from PubChem.
